Laboratory results as given in the supplement of paper PMC10849652.
Of roughly 8,800 targets only a part is listed; those with a hit were picked by preference. About 0.5% of all pairs of compound and target were hits.

Key:
Experiment in all cases: log2 fold change, soluble protein after heating vs DMSO (PISA); higher = thermal stabilisation; K562 lysate, 10 uM; active = over 0.2 and 3.5 SD of the protein, either way, in both replicates (recomputed)
lapatinib = compound: CS(=O)(=O)CCNCc1ccc(-c2ccc3ncnc(Nc4ccc(OCc5cccc(F)c5)c(Cl)c4)c3c2)o1 [lapatinib]
Outline: (§1)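 Soluble protein was defined as the supernatant remaining after 21,000xg for 90 min, following pooling of heated aliquots and adjustment to 0.5% NP-40 at 4°C. Before that, crude K562 extract at 1 mg/mL protein in PBS pH 7.4 with 1 mM MgCl2 was treated with 10 μM compound for 30 min and heated for 3 min across 48°C-58°C. Quantification used TMTpro 16plex LC-MS/MS with channel sums equalised, and values are log-two fold changes in thermal stability relative to solvent controls from duplicates.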

pictilisib = compound: CS(=O)(=O)N1CCN(Cc2cc3nc(-c4cccc5[nH]ncc45)nc(N4CCOCC4)c3s2)CC1 [pictilisib]
Outline: as §1

crizotinib = compound: C[C@@H](Oc1cc(-c2cnn(C3CCNCC3)c2)cnc1N)c1c(Cl)ccc(F)c1Cl [crizotinib]
Outline: as §1

[1] = compound: C[C@H](C1=CC=C(C=C1)C(=O)NC2=C3C=CNC3=NC=C2)N
Outline: as §1

duvelisib = compound: C[C@H](Nc1ncnc2nc[nH]c12)c1cc2cccc(Cl)c2c(=O)n1-c1ccccc1 [duvelisib]
Outline: as §1

gandotinib = compound: Cc1cc(Nc2cc(CN3CCOCC3)c3nc(C)c(Cc4ccc(Cl)cc4F)n3n2)n[nH]1 [gandotinib]
Outline: as §1

tozasertib = compound: Cc1cc(Nc2cc(N3CCN(C)CC3)nc(Sc3ccc(NC(=O)C4CC4)cc3)n2)n[nH]1 [tozasertib]
Outline: as §1

doramapimod = compound: Cc1ccc(-n2nc(C(C)(C)C)cc2NC(=O)Nc2ccc(OCCN3CCOCC3)c3ccccc23)cc1 [doramapimod]
Outline: as §1

bafetinib = compound: Cc1ccc(NC(=O)c2ccc(CN3CC[C@H](N(C)C)C3)c(C(F)(F)F)c2)cc1Nc1nccc(-c2cncnc2)n1 [bafetinib]
Outline: as §1

[2] = compound: Cc1cccc(CC(=O)N2CCc3c2ccc(-c2cn(C)c4ncnc(N)c24)c3F)n1
Outline: as §1

Measured: log2 fold change

GFPT1 (UniProt Q06210)
Chain of UniProt Q06210 (Q06210 whole entry, looked up): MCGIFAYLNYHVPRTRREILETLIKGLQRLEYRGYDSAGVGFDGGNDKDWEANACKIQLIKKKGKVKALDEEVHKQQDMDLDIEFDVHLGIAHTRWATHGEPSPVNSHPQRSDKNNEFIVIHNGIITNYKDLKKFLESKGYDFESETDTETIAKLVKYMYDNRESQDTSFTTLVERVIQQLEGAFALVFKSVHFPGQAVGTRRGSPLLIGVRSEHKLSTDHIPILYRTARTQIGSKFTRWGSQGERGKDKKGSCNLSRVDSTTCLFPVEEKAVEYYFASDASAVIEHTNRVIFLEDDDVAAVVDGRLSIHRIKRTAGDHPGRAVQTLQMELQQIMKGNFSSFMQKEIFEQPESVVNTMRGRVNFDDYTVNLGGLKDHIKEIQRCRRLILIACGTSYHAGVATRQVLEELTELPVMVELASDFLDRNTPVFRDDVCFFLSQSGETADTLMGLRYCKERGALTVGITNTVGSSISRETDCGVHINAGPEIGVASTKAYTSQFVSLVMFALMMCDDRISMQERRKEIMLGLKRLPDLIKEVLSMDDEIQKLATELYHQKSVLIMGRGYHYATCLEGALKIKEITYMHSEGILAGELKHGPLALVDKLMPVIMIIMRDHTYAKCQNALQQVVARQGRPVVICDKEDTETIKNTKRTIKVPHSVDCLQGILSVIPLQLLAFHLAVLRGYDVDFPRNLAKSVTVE
inactive: lapatinib -0.001 | pictilisib -0.026 | crizotinib -0.033 | [1] 0.009 | duvelisib -0.002 | gandotinib -0.066 | tozasertib -0.013 | doramapimod -0.001 | bafetinib -0.031 | [2] 0.007

FAM120B (UniProt Q96EK7)
Chain of UniProt Q96EK7 (Q96EK7 whole entry, looked up): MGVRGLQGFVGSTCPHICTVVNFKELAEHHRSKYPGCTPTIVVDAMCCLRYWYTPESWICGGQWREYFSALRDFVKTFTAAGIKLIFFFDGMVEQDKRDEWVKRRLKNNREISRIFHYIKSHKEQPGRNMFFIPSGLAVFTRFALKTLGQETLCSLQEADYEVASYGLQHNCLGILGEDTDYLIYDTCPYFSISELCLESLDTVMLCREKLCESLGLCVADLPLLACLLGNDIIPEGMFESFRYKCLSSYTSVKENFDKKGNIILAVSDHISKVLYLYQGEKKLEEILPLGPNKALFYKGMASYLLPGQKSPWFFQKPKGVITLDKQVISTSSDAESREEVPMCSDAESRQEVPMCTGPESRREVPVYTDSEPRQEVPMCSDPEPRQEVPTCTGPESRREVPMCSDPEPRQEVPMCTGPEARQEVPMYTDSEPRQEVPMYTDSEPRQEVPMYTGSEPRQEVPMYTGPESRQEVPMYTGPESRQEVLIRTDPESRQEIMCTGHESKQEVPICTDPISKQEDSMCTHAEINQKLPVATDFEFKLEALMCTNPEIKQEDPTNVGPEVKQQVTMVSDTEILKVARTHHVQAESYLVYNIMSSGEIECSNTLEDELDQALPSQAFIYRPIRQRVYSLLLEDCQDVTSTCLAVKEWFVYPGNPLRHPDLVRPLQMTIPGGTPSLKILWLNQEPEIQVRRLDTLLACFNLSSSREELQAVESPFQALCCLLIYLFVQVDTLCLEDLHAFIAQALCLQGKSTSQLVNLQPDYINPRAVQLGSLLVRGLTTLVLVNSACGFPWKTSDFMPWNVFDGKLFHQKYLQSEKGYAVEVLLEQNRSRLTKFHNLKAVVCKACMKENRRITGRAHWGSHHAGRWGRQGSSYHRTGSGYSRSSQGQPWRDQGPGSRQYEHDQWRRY
inactive: lapatinib 0.041 | pictilisib -0.012 | crizotinib -0.021 | [1] -0.018 | duvelisib -0.021 | gandotinib -0.051 | tozasertib -0.064 | doramapimod 0.021 | bafetinib -0.045 | [2] 0.045

FADS3 (UniProt Q9Y5Q0)
Chain of UniProt Q9Y5Q0 (Q9Y5Q0 whole entry, looked up): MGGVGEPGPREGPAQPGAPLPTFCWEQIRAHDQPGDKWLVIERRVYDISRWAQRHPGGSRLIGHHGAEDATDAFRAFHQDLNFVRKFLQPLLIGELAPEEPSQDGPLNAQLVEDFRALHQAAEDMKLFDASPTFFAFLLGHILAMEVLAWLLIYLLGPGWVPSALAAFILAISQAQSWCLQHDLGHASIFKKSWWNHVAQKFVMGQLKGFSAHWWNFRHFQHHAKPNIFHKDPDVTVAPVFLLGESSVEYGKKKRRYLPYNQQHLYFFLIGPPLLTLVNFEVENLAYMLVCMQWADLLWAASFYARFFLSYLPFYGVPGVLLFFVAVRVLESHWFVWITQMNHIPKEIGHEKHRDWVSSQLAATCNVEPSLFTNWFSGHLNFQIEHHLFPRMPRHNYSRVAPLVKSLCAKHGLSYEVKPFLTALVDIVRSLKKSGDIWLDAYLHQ
inactive: lapatinib 0.13 | pictilisib -0.014 | crizotinib -0.065 | [1] -0.322 | duvelisib -0.09 | gandotinib 0 | tozasertib 0.079 | doramapimod -0.001 | bafetinib -0.131 | [2] -0.309

EAPP (UniProt Q56P03)
Chain of UniProt Q56P03 (Q56P03 whole entry, looked up): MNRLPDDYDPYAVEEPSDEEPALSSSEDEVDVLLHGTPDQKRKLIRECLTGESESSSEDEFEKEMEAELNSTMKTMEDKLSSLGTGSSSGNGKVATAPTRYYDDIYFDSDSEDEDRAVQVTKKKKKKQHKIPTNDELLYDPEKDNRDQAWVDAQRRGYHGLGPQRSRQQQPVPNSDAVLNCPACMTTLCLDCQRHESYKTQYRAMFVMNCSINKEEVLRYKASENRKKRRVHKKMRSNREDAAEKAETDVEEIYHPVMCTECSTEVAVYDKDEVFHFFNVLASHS
inactive: lapatinib -0.033 | pictilisib 0.058 | crizotinib 0 | [1] 0.03 | duvelisib 0.03 | gandotinib -0.157 | tozasertib -0.09 | doramapimod -0.058 | bafetinib 0.109 | [2] 0.128

ECH1 (UniProt Q13011)
inactive: lapatinib -0.035 | pictilisib -0.008 | crizotinib -0.03 | [1] -0.089 | duvelisib 0.016 | gandotinib 0.005 | tozasertib 0.178 | doramapimod -0.008 | bafetinib 0.091 | [2] 0.028

ENO1 isoform 2 (UniProt P06733)
active: [1] -0.285
inactive: lapatinib 0.005 | pictilisib -0.012 | crizotinib -0.019 | duvelisib 0.049 | gandotinib 0.153 | tozasertib 0.026 | doramapimod -0.019 | bafetinib 0.07 | [2] 0.222

GEMIN2 (UniProt O14893)
Chain of UniProt O14893 (O14893 whole entry, looked up): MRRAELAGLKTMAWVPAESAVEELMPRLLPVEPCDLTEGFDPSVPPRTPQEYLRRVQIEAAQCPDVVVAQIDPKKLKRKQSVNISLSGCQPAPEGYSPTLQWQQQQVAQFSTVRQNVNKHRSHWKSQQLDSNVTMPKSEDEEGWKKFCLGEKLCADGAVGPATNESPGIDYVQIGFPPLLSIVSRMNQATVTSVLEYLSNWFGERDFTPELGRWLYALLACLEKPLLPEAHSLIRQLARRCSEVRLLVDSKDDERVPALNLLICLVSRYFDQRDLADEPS
inactive: lapatinib -0.025 | pictilisib -0.029 | crizotinib 0.059 | [1] -0.12 | duvelisib 0.075 | gandotinib 0 | tozasertib -0.021 | doramapimod -0.092 | bafetinib -0.053 | [2] 0.139

FMNL1 isoform 3 (UniProt O95466)
Chain of UniProt O95466 (O95466 whole entry, looked up): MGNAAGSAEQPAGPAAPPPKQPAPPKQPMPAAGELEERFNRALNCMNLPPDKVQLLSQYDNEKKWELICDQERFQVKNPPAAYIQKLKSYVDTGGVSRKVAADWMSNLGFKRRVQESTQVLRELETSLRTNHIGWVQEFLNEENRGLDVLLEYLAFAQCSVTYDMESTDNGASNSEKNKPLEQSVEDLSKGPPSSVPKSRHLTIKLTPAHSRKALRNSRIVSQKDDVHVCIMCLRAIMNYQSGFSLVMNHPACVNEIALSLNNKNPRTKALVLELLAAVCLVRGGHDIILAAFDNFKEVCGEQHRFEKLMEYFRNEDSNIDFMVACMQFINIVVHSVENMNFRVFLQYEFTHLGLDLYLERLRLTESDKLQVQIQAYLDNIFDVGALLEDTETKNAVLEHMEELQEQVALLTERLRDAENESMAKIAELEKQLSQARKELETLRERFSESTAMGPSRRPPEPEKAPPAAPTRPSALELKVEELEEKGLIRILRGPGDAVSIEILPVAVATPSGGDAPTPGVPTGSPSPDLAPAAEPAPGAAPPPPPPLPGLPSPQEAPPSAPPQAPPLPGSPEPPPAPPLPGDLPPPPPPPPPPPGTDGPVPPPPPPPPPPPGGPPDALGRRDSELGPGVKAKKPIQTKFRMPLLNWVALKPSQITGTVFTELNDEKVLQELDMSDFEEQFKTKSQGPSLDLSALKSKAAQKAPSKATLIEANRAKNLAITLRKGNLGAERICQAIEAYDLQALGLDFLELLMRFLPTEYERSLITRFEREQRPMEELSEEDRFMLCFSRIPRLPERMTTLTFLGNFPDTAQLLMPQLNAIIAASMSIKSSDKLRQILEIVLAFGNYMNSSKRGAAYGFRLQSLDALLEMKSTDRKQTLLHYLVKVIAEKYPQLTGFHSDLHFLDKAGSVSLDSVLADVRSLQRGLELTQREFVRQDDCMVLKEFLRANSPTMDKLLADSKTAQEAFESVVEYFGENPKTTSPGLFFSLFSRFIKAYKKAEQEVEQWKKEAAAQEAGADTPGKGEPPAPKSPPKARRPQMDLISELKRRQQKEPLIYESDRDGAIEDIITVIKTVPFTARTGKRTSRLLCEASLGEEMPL
inactive: lapatinib 0.058 | pictilisib 0.005 | crizotinib -0.013 | [1] 0.044 | duvelisib 0 | gandotinib -0.056 | tozasertib -0.051 | doramapimod 0.048 | bafetinib -0.055 | [2] 0.042

ESYT2 (UniProt H7BXI1)
inactive: lapatinib -0.008 | pictilisib 0.01 | crizotinib -0.039 | [1] 0.089 | duvelisib 0.018 | gandotinib -0.073 | tozasertib 0.063 | doramapimod 0.018 | bafetinib -0.115 | [2] 0.002

FIBP (UniProt O43427)
inactive: lapatinib -0.016 | pictilisib -0.074 | crizotinib -0.08 | [1] 0.003 | duvelisib 0.073 | gandotinib -0.031 | tozasertib 0.05 | doramapimod -0.038 | bafetinib -0.025 | [2] 0.094

EIF1 (UniProt P41567)
inactive: lapatinib 0.053 | pictilisib 0.016 | crizotinib 0.002 | [1] -0.051 | duvelisib 0.044 | gandotinib 0.068 | tozasertib -0.008 | doramapimod -0.092 | bafetinib 0.052 | [2] 0.021

FXR1 (UniProt P51114)
Chain of UniProt P51114 (P51114 whole entry, looked up): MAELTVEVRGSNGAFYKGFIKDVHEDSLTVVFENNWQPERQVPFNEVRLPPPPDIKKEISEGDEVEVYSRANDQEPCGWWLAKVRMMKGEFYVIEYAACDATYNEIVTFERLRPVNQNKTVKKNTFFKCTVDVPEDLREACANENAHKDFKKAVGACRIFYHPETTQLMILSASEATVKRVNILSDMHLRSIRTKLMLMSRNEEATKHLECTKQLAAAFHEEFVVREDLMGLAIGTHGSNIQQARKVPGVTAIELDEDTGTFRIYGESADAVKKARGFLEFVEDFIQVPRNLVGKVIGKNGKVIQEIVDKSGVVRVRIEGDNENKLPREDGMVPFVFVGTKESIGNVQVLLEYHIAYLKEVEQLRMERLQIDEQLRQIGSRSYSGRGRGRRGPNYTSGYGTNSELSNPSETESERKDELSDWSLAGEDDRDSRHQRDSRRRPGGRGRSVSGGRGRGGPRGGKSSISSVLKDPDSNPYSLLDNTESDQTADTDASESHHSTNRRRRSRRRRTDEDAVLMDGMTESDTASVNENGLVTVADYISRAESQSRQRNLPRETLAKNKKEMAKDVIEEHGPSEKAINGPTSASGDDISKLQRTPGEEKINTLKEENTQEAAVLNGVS
inactive: lapatinib -0.026 | pictilisib -0.052 | crizotinib -0.006 | [1] -0.106 | duvelisib 0.023 | gandotinib -0.02 | tozasertib 0.008 | doramapimod 0.065 | bafetinib -0.03 | [2] 0.05

FASTKD2 (UniProt Q9NYY8)
Chain of UniProt Q9NYY8 (Q9NYY8 whole entry, looked up): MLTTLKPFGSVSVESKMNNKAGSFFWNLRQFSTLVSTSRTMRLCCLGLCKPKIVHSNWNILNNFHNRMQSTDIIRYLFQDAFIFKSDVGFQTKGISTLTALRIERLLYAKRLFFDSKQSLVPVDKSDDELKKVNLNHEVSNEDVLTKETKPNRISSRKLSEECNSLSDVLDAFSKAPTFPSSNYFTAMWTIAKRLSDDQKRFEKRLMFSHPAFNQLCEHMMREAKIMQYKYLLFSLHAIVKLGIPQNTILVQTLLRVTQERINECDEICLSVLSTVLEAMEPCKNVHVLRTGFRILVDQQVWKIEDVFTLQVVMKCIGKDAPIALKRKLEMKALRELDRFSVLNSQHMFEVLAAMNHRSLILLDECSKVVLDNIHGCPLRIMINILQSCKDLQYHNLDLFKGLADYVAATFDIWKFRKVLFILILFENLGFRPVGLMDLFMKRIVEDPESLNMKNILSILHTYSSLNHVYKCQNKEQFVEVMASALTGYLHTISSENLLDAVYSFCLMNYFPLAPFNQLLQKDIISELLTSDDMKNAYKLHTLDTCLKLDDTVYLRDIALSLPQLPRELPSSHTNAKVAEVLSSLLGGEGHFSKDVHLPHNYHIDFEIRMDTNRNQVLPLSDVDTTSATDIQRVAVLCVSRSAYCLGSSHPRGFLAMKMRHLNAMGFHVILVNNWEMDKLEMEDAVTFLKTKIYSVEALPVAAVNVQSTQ
inactive: lapatinib -0.028 | pictilisib -0.001 | crizotinib -0.032 | [1] -0.067 | duvelisib 0.026 | gandotinib -0.049 | tozasertib -0.013 | doramapimod 0.028 | bafetinib -0.028 | [2] 0.05

GDE1 (UniProt Q9NZC3)
active: [1] 0.842 | gandotinib -0.434 | [2] -0.409
inactive: lapatinib -0.016 | pictilisib 0.114 | crizotinib -0.005 | duvelisib 0.049 | tozasertib 0.157 | doramapimod -0.017 | bafetinib -0.041

FOXK1 (UniProt P85037)
inactive: lapatinib 0.006 | pictilisib -0.036 | crizotinib 0.025 | [1] -0.024 | duvelisib -0.043 | gandotinib 0.002 | tozasertib 0.009 | doramapimod 0.035 | bafetinib 0.029 | [2] 0.034
